GAA850 FXN act: activators of GAA850 frataxin (FXN) promoter; activation, % at 6 µM; 360,000 compounds, 0.56% hits; AID 540364; HEK293 lucGAA850 FXN promoter luciferase reporter, 24 h; percent of 10 µM SAHA response;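 active = activation above the average of all compounds screened plus 3 SD, cutoff fixed separately per campaign, cut at about 7.5% in these data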
ssDAF-12 act: activators of S. stercoralis DAF-12 nuclear receptor; HEK293 ssDAF-12/GRIP1 lit1-tk-luc reporter, luminescence; % of 3 µM dafachronic acid response; activation, % at 6.8 µM; 370,000 compounds, 1% hits;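 active = activation above the mean over all tested compounds plus 3 SD, cut at about 0.9% in these data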
DAX1 inh-1: inhibitors of DAX1 repression of SF-1 activated StAR promoter; HEK293T StAR-luciferase reporter, SF-1/DAX-1 repression relief; 370,000 compounds, 1.1% hits; AID 652010; inhibition, % at 6.8 µM;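 active = inhibition above the mean over all tested compounds plus 3 SD, cut at about 3.6% in these data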;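 also: higher inhibition means more luminescence from relief of DAX-1 repression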
hcDAF12 agonist: activates DAF-12 receptor from parasite H. contortus | HEK293 hcDAF-12 lit1-tk-luc reporter, luminescence; 0% DMSO, 100% Δ7-dafachronic acid | activation, % at 6.8 µM | 370,000 compounds, 1.4% hits | AID 652067;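 active = activation above the mean of all tested compounds plus 3 SD, cut at about 5.5% in these data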
hgDAF12 agonist: agonists of H. glycines DAF-12 nuclear receptor. HEK293 GAL4-hgDAF12 UAS-luciferase reporter, agonist luminescence; normalized to butyrate control. activation, % at 6.8 µM. 370,000 compounds, 1.8% hits;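 active = activation above a cutoff set at the mean of all screened compounds plus 3 SD, cut at about 10% in these data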
DAX1 inh-2: inhibits human nuclear receptor DAX1. P51843. HEK293 Gal4-DAX1 luciferase reporter, luminescence. inhibition, % at 6.75 µM. 340,000 compounds, 0.99% hits. AID 504766;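 active = inhibition above the mean over all tested compounds plus 3 SD, cut at about 4.2% in these data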;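 also: inhibition shows as a rise in luminescence from relieved DAX1 repression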
LXRb hcDAF ctr: activates human LXR-beta, counter-screen for hcDAF-12 agonists; activation, % at 6.8 µM; HEK293 Gal4-LXR tk-luc reporter, luminescence, 24 h; normalized: DMSO 0%, positive control 100%; 3,400 tested, under 10 active; shares compounds with hcDAF12 agonist; AID 743027;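 active = mean percent activation of the reporter above a cutoff set as the average over tested compounds plus their standard deviation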
Target sequence (P55055 whole entry, looked up, the tested form may be a part): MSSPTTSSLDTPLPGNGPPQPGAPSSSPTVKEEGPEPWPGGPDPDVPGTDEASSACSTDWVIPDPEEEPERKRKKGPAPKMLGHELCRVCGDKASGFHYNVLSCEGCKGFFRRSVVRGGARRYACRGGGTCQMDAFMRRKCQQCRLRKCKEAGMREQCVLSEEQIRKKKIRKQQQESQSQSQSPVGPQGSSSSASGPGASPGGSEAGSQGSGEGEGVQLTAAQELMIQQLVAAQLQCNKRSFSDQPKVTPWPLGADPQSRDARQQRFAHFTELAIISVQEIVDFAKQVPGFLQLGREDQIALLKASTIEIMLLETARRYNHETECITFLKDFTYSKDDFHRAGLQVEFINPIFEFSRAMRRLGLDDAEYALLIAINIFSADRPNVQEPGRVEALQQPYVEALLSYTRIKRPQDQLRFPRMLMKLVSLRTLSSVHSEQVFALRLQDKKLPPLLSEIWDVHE
hcDAF12 ag: hcDAF-12 agonism, confirmation assay; shares compounds with hcDAF12 agonist; HEK293 hcDAF-12 lit1-tk-luc reporter, luminescence; % of Δ7-dafachronic acid response; activation, % at 6.8 µM; 3,400 compounds, 61% hits; AID 743032;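 active = mean activation across triplicate tests above the threshold derived from the earlier primary screen, cut at about 5.5% in these data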
Of the large screens only hits and unclear results are named; the others gave an inactive call (follow-up assays come after a bar, where shown). Shown are actives, neighbours in structure and some others; about 4.5% of the full set was active somewhere.

Cc1cc(C(=O)Cn2nnc3ccccc3c2=O)c(C)n1Cc1cccs1	ssDAF-12 act 0.9, hcDAF12 agonist 8.4 | LXRb hcDAF ctr inactive | hcDAF12 ag 12
O=C1N=c2ccc(Br)cc2=C1c1sc(=S)n(NS(=O)(=O)c2ccccc2)c1O	hcDAF12 agonist 6.6 | LXRb hcDAF ctr inactive | hcDAF12 ag inactive
O=C(Nc1cc(Cl)cc2c1-c1ccc(Cl)cc1C2O)C(Cl)Cl (stereo not given)	none
CCN(CC)C(=O)Cn1cc(S(=O)(=O)CC(=O)NCCc2ccccc2)c2ccccc21	hcDAF12 agonist 7.6 | LXRb hcDAF ctr inactive | hcDAF12 ag inactive
COc1ncnc2c1ncn2CCCN(C)CCc1ccccn1	none
COCCCn1cnc2c(c1=O)c1nc3ccccc3nc1n2-c1ccccc1	none
O=C(OCc1cn(Cc2cccc(F)c2F)nn1)N1CCCC1	none (no result: GAA850 FXN act, DAX1 inh-2)
NS(=O)(=O)c1ccc(NC(=S)NCc2ccco2)cc1	hcDAF12 agonist 7.2 | LXRb hcDAF ctr inactive | hcDAF12 ag inactive
C=CCn1c(COc2ccc(CC)cc2)nnc1SC/C(O)=C(\C#N)c1nc2ccccc2[nH]1	hcDAF12 agonist 8.2 | LXRb hcDAF ctr inactive | hcDAF12 ag 6.1
CC[C@H](CCCc1ccccc1OC)CCS(=O)(=O)N(C)C	none (no result: GAA850 FXN act, DAX1 inh-2)
COc1cc2c(cc1OC)C1=C(C#N)CCC(=NC(=O)c3ccco3)N1CC2	none
O=c1oc2ccc(Br)cc2cc1-c1nc2ccccc2o1	none
CCCN(CC1CC1)c1c2c(nc3ncnn13)CCCC2	none (no result: GAA850 FXN act, DAX1 inh-2)
COC(=O)c1ccc(COC(=O)C2CCN(S(=O)(=O)c3c(C)cc(C)cc3C)CC2)o1	none
COc1cccc(CN2CCC(C)(Oc3cccc(Cl)c3)C2)c1OC (stereo not given)	none (no result: DAX1 inh-2)
COc1cc(N=Nc2cccc(S(N)(=O)=O)c2)c2ccccc2c1N	hcDAF12 agonist 9.2 | LXRb hcDAF ctr inactive | hcDAF12 ag inactive
CCOC(=O)C1CCCN(C(=O)Cc2c(C(=O)O)[nH]c3ccccc23)C1 (stereo not given)	hcDAF12 agonist 6.8 | LXRb hcDAF ctr inactive | hcDAF12 ag inactive
C[C@H]1[C@@H](OC(=O)NC2CCCCC2)CC[C@@]23CCCN2C(=O)CCC[C@@H]13	none (no result: GAA850 FXN act, DAX1 inh-1, DAX1 inh-2)
CC(C)CNC(=O)OCc1cn(Cc2ccccc2)nn1	none (no result: GAA850 FXN act, DAX1 inh-2)
Cc1cccc(-c2nnc(SCC(=O)Nc3ccc(-c4nc5ccc(C)cc5s4)cc3)n2Cc2ccco2)c1	none (no result: GAA850 FXN act, DAX1 inh-2)
N#C/C(=C\c1ccc(-c2nc3ccccc3s2)o1)C(N)=O	hcDAF12 agonist 6.8 | LXRb hcDAF ctr inactive | hcDAF12 ag inactive
Cn1c(=O)c(/C=C/c2ccc(F)cc2)nc2ccccc21	hcDAF12 agonist 10.0 | LXRb hcDAF ctr inactive | hcDAF12 ag 9.9
Cc1cc2nc(/C=C/c3nc4cc(C)c(C)cc4[nH]3)[nH]c2cc1C	none
N/C(=N\OC(=O)c1cccs1)c1ccc(Cl)cc1	none (no result: DAX1 inh-2)
Cc1cccn2c1nc(=S)n2C(=O)c1ccco1	hcDAF12 agonist 9.5, hgDAF12 agonist 11.9 | LXRb hcDAF ctr inactive | hcDAF12 ag 9.2
CN(Cc1ccccc1)C(=O)c1ccc(NC(=O)Cc2ccc(NC(=O)C3CCN(C(=O)CCc4ccccc4)CC3)cc2)cc1	none
CC1=C(C(=O)N2CCOCC2)CC(CC(=O)NC2CCCCC2)C(=O)N1CCCN1CCCC1=O (stereo not given)	none
Cc1nc2ccc(N=NC3=C(O)CC(C)(C)CC3=O)cc2s1	ssDAF-12 act 1.6, hcDAF12 agonist 8.0, hgDAF12 agonist 12.3 | LXRb hcDAF ctr inactive | hcDAF12 ag 7.5
CCOc1ccc(N2C(=O)c3ccccc3C2=O)cc1	none
CC(C)CCN1CCN(Cc2cc3ccccc3[nH]2)CC1CCO (stereo not given)	hcDAF12 agonist 6.9 | LXRb hcDAF ctr inactive | hcDAF12 ag 7.0
COc1ccccc1C(=O)NNC(=O)c1ccc(F)cc1	hcDAF12 agonist 9.3 | LXRb hcDAF ctr inactive | hcDAF12 ag 6.8
COc1ccc(Nc2nc(N)nc(CSc3nnc(N)s3)n2)cc1	none
Cc1cccc(-c2cc3nc(C)cc(C)n3n2)c1	ssDAF-12 act 1.6, hcDAF12 agonist 8.6 | LXRb hcDAF ctr inactive | hcDAF12 ag 11
CCOC(=O)CC[C@@H]1CC[C@]2(CCCN(C(=O)C(C)(C)C)C2)O1	none (no result: GAA850 FXN act, DAX1 inh-2)
COc1ccc(NS(=O)(=O)NC(=O)c2c(C)n(C)c3ccccc23)cc1	hcDAF12 agonist 7.3 | LXRb hcDAF ctr inactive | hcDAF12 ag inactive
COc1ccc(-c2ccc3c(n2)CCCN3S(=O)(=O)c2ccccc2C)cc1	none (no result: GAA850 FXN act, DAX1 inh-2)
COc1ccc(NC(=O)c2c(Cl)n(C)c3ccccc23)cc1	ssDAF-12 act 1.0, hcDAF12 agonist 8.2 | LXRb hcDAF ctr inactive | hcDAF12 ag 6.9
O=c1c(=Nc2ccccc2O)c(=O)c2ccccc12	hcDAF12 agonist 8.3 | LXRb hcDAF ctr inactive | hcDAF12 ag inactive
Oc1ccc(-c2nc3ccccc3s2)cc1	ssDAF-12 act 1.3, DAX1 inh-1 4.2, hcDAF12 agonist 7.6, hgDAF12 agonist 24.2 | LXRb hcDAF ctr inactive | hcDAF12 ag 8.1
CCOC(=O)[C@]12CCCCC/C=C\1N(CCc1ccc(Cl)cc1)C(=O)[C@H]2CC(=O)NCCCN1CCCC1=O	none (no result: GAA850 FXN act, DAX1 inh-2)
O=C(O)c1cc2c(ncc3c(=O)n(-c4ccccc4)[nH]c32)s1	none (no result: GAA850 FXN act, DAX1 inh-2)
COc1cccc(Nc2nnc(SCc3nc4ccccc4s3)s2)c1	hcDAF12 agonist 7.0 | LXRb hcDAF ctr inactive | hcDAF12 ag 10
Nc1ccccc1-c1nc2ccccc2s1	ssDAF-12 act 1.9, hcDAF12 agonist 11.5, hgDAF12 agonist 26.5 | LXRb hcDAF ctr inactive | hcDAF12 ag 10.4
O=C(NC1CCC1)C1CCC(=O)N(Cc2cccc(F)c2)C1 (stereo not given)	none
Cc1cccn2cc(-c3ccc(F)cc3)nc12	ssDAF-12 act 1.8, DAX1 inh-1 3.9, hcDAF12 agonist 12, hgDAF12 agonist 11 | LXRb hcDAF ctr inactive | hcDAF12 ag 9.7
O=C1c2ccccc2S(=O)(=O)c2cc(N3CCOCC3)ccc21	hcDAF12 agonist 6.6 | LXRb hcDAF ctr inactive | hcDAF12 ag inactive
Cc1ccc(-c2nc3cc(NC(=O)C(C)C)ccc3o2)cc1C	none
COC(=O)C1CCN(c2nc3ccccc3nc2C(C#N)C(=O)NCCc2ccccc2)CC1 (stereo not given)	hcDAF12 agonist 8.2 | LXRb hcDAF ctr inactive | hcDAF12 ag inactive
CC(C)c1ccc(C(=O)NNC(=O)C2CC=CCC2C(=O)O)cc1 (stereo not given)	none
c1ccc2nc(-c3nc4ccccc4[nH]3)ccc2c1	ssDAF-12 act 1.1, hcDAF12 agonist 21, hgDAF12 agonist 13 | LXRb hcDAF ctr inactive | hcDAF12 ag 21
